Experimental data as given in ChEMBL document CHEMBL1201862, “PubChem BioAssay data set” (2004).
“And” between values parts separate entries of the source, which are not always exact repeats. Equal values may be shown once.

Experiment: M. tuberculosis growth inhibition, dose response, purified and synthesized samples, set 9 (AID 602435); call rule not given here
Format: functional

Structure (SMILES)	IC90
O=C(c1ccc(CNc2c(N3CCCC3)c(=O)c2=O)cc1)N1CC=C(c2ccccc2)CC1	> 44.6 µM (active) and > 50 µM (active)
O=C(c1ccc(CNc2c(N3CCOCC3)c(=O)c2=O)cc1)N1CCN(c2ccccc2)CC1	> 100 µM (active)
CC1CC(C)CN(C(=O)C2CCC(CNc3c(N4CCCCC4)c(=O)c3=O)CC2)C1 (configuration not stated)	> 75 µM (active) and > 50 µM (active)
O=C(NCCc1ccc(Cl)cc1)C1CCC(CNc2c(N3CCCCC3)c(=O)c2=O)CC1 (configuration not stated)	> 50 µM (active)
CC1CCN(C(=O)c2ccc(CNc3c(N4CCCC4)c(=O)c3=O)cc2)CC1	> 50 µM (active)
O=C(c1ccc(CNc2c(N3CCCC3)c(=O)c2=O)cc1)N1CCC(c2ccccc2)CC1	> 100 µM (active)
CC1CCCN(C(=O)C2CCC(CNc3c(N4CCCCC4)c(=O)c3=O)CC2)C1 (configuration not stated)	> 50 µM (active)
CC(=O)c1ccc(NC(=O)c2ccc(CNc3c(N4CCOCC4)c(=O)c3=O)cc2)cc1	> 50 µM (active)
COc1ccc(N2CCN(C(=O)c3ccc(CNc4c(N5CCOCC5)c(=O)c4=O)cc3)CC2)cc1	> 73.2 µM (active) and > 39 µM (active)
CC1CC(C)CN(C(=O)c2ccc(CNc3c(N4CCCC4)c(=O)c3=O)cc2)C1 (configuration not stated)	> 50 µM (active)
CC1CCCN(C(=O)c2ccc(CNc3c(N4CCCCC4)c(=O)c3=O)cc2)C1 (configuration not stated)	> 50 µM (active)
Cc1cccc(N2CCN(C(=O)c3ccc(CNc4c(N5CCC(C)CC5)c(=O)c4=O)cc3)CC2)c1C	> 50 µM (active)
CC(C)CCNC(=O)CSc1nc2c(c(=O)[nH]1)CCCCC2	> 100 µM (active)
O=C(c1ccc(CNc2c(N3CCCC3)c(=O)c2=O)cc1)N1CCc2ccccc2C1	> 50 µM (active)
O=C(c1ccc(CNc2c(N3CCCC3)c(=O)c2=O)cc1)N1CCN(c2ccccc2)CC1	> 83.3 µM (active)
CC(C)OC(=O)CSc1ncnc2c1cnn2-c1ccccc1	> 100 µM (active)
O=C(C1CCC(CNc2c(N3CCCCC3)c(=O)c2=O)CC1)N1CCCCC1 (configuration not stated)	> 50 µM (active)
